# Measurements taken from PubChem BioAssay AID504706 (National Center for Advancing Translational Sciences (NCATS), 2011).
# In all, about 320,000 compounds went through this assay and about 200 (0.062%) were called active. Another 6% or so got no clear call; they are omitted. The call rests on the fitted dose curve; in most records, active means well fitted activation curve with a large enough effect; inconclusive means small, poorly fitted or top-dose-only effect; inactive means no such curve, though single readings can be large or run the other way. What follows is part of a selection rich in actives, with near analogues and random picks from the rest. Entries that show only a call come without a potency.
# Experiment: qHTS assay for re-activators of p53 using a Luc reporter; further: nearly all actives have a fitted effect of over 45% in size
# Conditions: H1299 p53-A138V BP100-luciferase reporter, luminescence, 24 h; series mostly up to 92.2 µM
# Description: The p53 tumor suppressor plays a key role in suppression of tumorigenesis and in human carcinogenesis. It is frequently found inactivated in human cancers, mainly by point mutation. These point mutations are found in a wide variety of human cancers and a majority of them affect the DNA binding domain of the protein. The point mutations either alter native p53 conformation or abolish DNA contact. Additionally, cancer cells with p53 mutations are more resistant to chemo-radiation therapies. In order to find activators to reactivate this important protein, a cell-based screen for p53-dependent luciferase-reporter expression was developed. A p53-null H1299 lung cancer cell line was stably co-transfected with a temperature sensitive p53 mutant, p53-A138V, and a p53-responsive BP100-luciferase reporter. This cell model has previously been characterized in a gene chip profiling experiment for p53 activation. By lowering the culture temperature from 37 deg C (mutant p53 conformation) to 32 deg C (w.t. p53 conformation), a 30-60 fold increase in activation of luciferase activity is observed. At assay temperate, 37 deg C, basal reporter expression is very low and after the addition of detection reagent, a luminescent read-out is carried out. NIH Chemical Genomics Center [NCGC] NIH Molecular Libraries Probe Production Centers Network [MLPCN] MLPCN Grant: DA031088-01A1 Assay Provider (PI): Yi Sung, University of Michigan at Ann Arbor
# 5ul of 1000 cells per well are dispensed in all wells except column 4, into white solid-bottom TC-treated Kalypsys plates. The cells are kept in Opti-MEM and supplemented with 10% FBS and dispensed using a Multidrop (Thermo). Then using the Kalypsys pin-tool, 23nl of compounds are pinned. The compounds are starting concentration at 10mM, with 1:5 dilution, 4 points, and the control compound nocodazole is pinned in column 1 at 25mM, 1:3 dilution, in duplicate, 25mM nocodazole is pinned in column 2. Please note, all concentrations are working concentrations. 5ul of 1pM purified luciferase enzyme is dispensed using the Kalypsys dispenser in column 4. Plates are incubated for 24 hrs at 37 deg C, 5% CO2, and 95% humidity. Then 4ul of the detection reagent Amplite (ABD Bioquest) is added using the Kalypsys dispenser. Plates are incubated for 10 min at ambient room temperature and are then read on the ViewLux (Perkin Elmer) using a clear filter for a luminescent read-out.
# Potency means the concentration at half of the fitted maximal effect.
row,SMILES,Potency
1,COc1ccc(/C=C(\C#N)c2c[nH]c3ccccc23)cc1,31.6 µM (active)
2,CCCCC[C@@H]1C=C(C(=O)O)[C@H](c2ccc(C#N)cc2)N1S(=O)(=O)c1ccc(C)cc1,inactive
3,Cc1ccc(C(=O)COC(=O)c2cccc(N3C(=O)c4c(C)nc5ccccc5c4C3=O)c2)cc1C,35.5 µM (active)
4,O=C(Cn1cc(C(F)(F)F)ccc1=O)Nc1ccc2c(c1)OCCO2,inactive
5,Cc1ccc(NC(=O)C2CCC(C(C)(C)C)CC2)cc1S(=O)(=O)N1CCOCC1 (centres undefined),inactive
6,CCN(CC(=O)NCc1ccc(F)cc1)S(=O)(=O)c1ccc(Cl)s1,inactive
7,Cc1cc(C(=O)NNC(=O)c2ccccc2O)c(C)o1,inactive
8,CC(=O)Nc1ccc(NC(=S)NC(=O)/C=C/c2ccccc2)cc1,inactive
9,CCOC(=O)C1CCCN(C(=O)CSc2nnc3nc(C)cc(C)n23)C1 (centres undefined),inactive
10,CCN(C(=O)CSc1nnnn1-c1ccc(OC)cc1)C1CCS(=O)(=O)C1 (centres undefined),inactive
11,O=C(COc1ccc(F)cc1Br)NCC1COc2ccccc2O1 (centres undefined),inactive
12,COc1ccc(-c2nn(-c3ccccc3)cc2/C=N/Nc2ccccn2)cc1OC,inactive
13,Cc1cc(C(C)(C)C)n2nc(C)c(-c3ccccc3)c2n1,inactive
14,C=CCC[C@H](Cc1ccc(F)cc1)C(=O)OC[C@@H](NC(=O)[C@@H](CC=C)CC(=O)N[C@H](CO)Cc1ccccc1)C(C)(C)C,inactive
15,O=C(CCc1ccc(S(=O)(=O)N2CCOCC2)cc1)OCC(=O)c1ccc(Br)cc1,inactive
16,CC1Sc2ccc(C(=O)NCc3ccccc3Cl)cc2NC1=O (centres undefined),inactive
17,CC(C)(C)OC(=O)C1=C(CO)CS[C@@H]2[C@H](NC(=O)Cc3ccccc3)C(=O)N12,inactive
18,CN(C)C(=O)CCc1ccc2c3c([nH]c2c1)[C@]1(C)[C@@H](C(=O)N2CCOCC2)C[C@H](CC(=O)NCCc2ccccn2)C(=O)N1CC3,inactive
19,O=C1OC[C@@H]2CCCN2C(=O)[C@H](CC(=O)N(CCO)Cc2ccccc2)C/C=C\CC[C@@H]1Cc1ccc(F)cc1,inactive
20,COc1ccc(-c2nc3cc(C)ccn3c2NC2CCCCC2)cc1SC1CCCCC1,inactive
21,COc1ccccc1N(CCOc1ccccc1)S(=O)(=O)c1ccccc1,inactive

row,SMILES,Potency
1,CN(C(=O)c1cccc(NC(=O)Cc2ccc([N+](=O)[O-])cc2)c1)C1CCC1,inactive
2,CCC(C)c1ccc(NC(=O)COC(=O)C2CCCC2)cc1 (centres undefined),inactive
3,COc1cc(OC)c(C(=O)NNC(=O)c2ccccc2-n2cccc2)cc1OC,inactive
4,COc1cc(NC(=O)c2[nH]cnc2C(N)=O)cc(C(=O)Nc2cccc(C(F)(F)F)c2)c1,inactive
5,COc1ccc(CNC(=O)C[C@H]2C[C@H](C(=O)N3CCOCC3)[C@@]3(C)c4[nH]c5cc(CCC(=O)N(C)C)ccc5c4CCN3C2=O)cc1OC,inactive
6,COc1cc2c(-c3ccc4c(c3)OCO4)c(-c3ccsc3)oc(=O)c2cc1OC,inactive
7,Oc1ccc(Br)cc1/C=N/Nc1ccccn1,28.2 µM (active)
8,COc1ccc(C(C(O)C(=O)c2c[nH]c3ccccc23)N2CCN(c3ccccc3)CC2)cc1 (centres undefined),inactive
9,CC(C)CC1NC(=O)c2cc(Cl)ccc2-n2c1nc1ccccc1c2=O (centres undefined),inactive
10,Cc1ccc2c(c1)NC(=O)[C@@]1(C)[C@@H](c3ccccc3)[C@H]3COc4ccc(Cl)cc4[C@@H]3N1C2=O,inactive
11,O=C(N[C@H]1C/C=C\C(c2ccc(F)cc2)N(Cc2ccccc2)C(=O)C1)OCC1c2ccccc2-c2ccccc21 (some centres undefined),inactive
12,Cc1onc(-c2ccccc2)c1C(=O)N1CCN(S(=O)(=O)c2ccccc2C(F)(F)F)CC1,inactive
13,Cc1cc(NC(=O)CSCC(=O)NC(C)c2ccccc2)no1 (centres undefined),inactive
14,CCN(CC(=O)NC(C)C)C(=O)c1cc(S(=O)(=O)N2CCCCC2)ccc1N1CCCCC1,inactive
15,CSc1ccc(/C=N\NC(=O)CC(=O)NC(C)C)cc1,inactive
16,CN1C(=O)[C@H]2[C@@H](/C=C/c3ccccc3)N3C(=O)CN(Cc4ccc(-c5ccccc5)cc4)C(=O)[C@@]3(C)[C@H]2C1=O,inactive
17,O=C(O)/C=C/c1ccc2c(c1)OCCO2,inactive
18,CSc1ccc(/C=N/NC(=O)c2cccc(Cl)c2)cc1,10 µM (active)
19,O=C(NCCc1ccccc1)c1ccc2c(c1)N(Cc1ccccc1)CCS2,inactive
20,C=CCC[C@H](Cc1ccc(F)cc1)C(=O)OC[C@@H](Cc1c[nH]c2ccccc12)NC(=O)[C@H](CC=C)CC(=O)N[C@H](CO)Cc1ccccc1,inactive
21,CN(C)C(=O)CCc1ccc2c3c([nH]c2c1)[C@]1(C)[C@@H](C(=O)N2CCCCC2)C[C@H](CC(=O)NCCC2=CCCCC2)C(=O)N1CC3,inactive

row,SMILES,Potency
1,O=C1[C@@H](c2ccccc2)[C@@H](c2ccccc2)N1c1cccnc1,inactive
2,O=C(N/N=C/c1ccc(Cl)c(Cl)c1)c1ccc2nc[nH]c2c1,inactive
3,CC(=C/c1ccccc1)/C=N/NC(=O)c1cc(C)oc1C,11.2 µM (active)
4,CC[C@]12c3[nH]c4cc(CCC(=O)N(C)C)ccc4c3CCN1C(=O)[C@@H](CC(=O)NCCCn1ccnc1)C[C@@H]2C(=O)N1CCN(C(=O)C2CC2)CC1,inactive
5,CC(=NNC(=O)c1ccc2nc[nH]c2c1)c1ccc(Br)cc1,inactive
6,Cc1cc(C(=O)N/N=C/c2ccc(N3CCOCC3)cc2)c(C)o1,inactive
7,O=C(NOCc1ccccc1)c1cccc([N+](=O)[O-])c1,inactive
8,Oc1ccc(/C=N/Nc2ccc(C(F)(F)F)cn2)cc1O,inactive
9,O=C(Nc1ccc(N2CCOCC2)cc1)c1cccc(S(=O)(=O)N2CCOCC2)c1,inactive
10,O=C(Nc1cccnc1Cl)c1cc(-c2ccccc2O)on1,inactive
11,COc1ccccc1N(CC(=O)Nc1ccc(C)cc1Cl)S(=O)(=O)c1cccs1,inactive
12,CN(c1ccccc1)S(=O)(=O)c1cc(C(=O)N2CCN(c3ncccn3)CC2)ccc1Cl,inactive
13,C#CCOCCOCCOCCNc1nc(N2CCN(C(=O)[C@H](CCCN=C(N)N)n3cc(C(N)[C@@H](C)CC)nn3)CC2)nc(N2CCN(C(=O)[C@H](CO)n3cc([C@@H](N)C(C)C)nn3)CC2)n1 (some centres undefined),inactive
14,C=CCC[C@@H](Cc1ccc(F)cc1)C(=O)OC[C@@H](C)NC(=O)[C@H](CC=C)CC(=O)N(CCO)Cc1ccccc1,inactive
15,O=C1CCC/C=C\C[C@@H](CC(=O)N(CCO)Cc2ccccc2)C(=O)NCCO1,inactive
16,Cc1nc2cc(-c3ccc(F)cc3)nn2c(N2CCOCC2)c1C,inactive
17,Cn1c(-c2ccc(C(F)(F)F)cc2)cc2onc(-c3ccccc3)c2c1=O,22.4 µM (active)
18,C=CC[C@@H](CC(=O)N[C@H](CO)Cc1ccccc1)C(=O)N[C@H](C)COC(=O)[C@@H](CC=C)Cc1ccc(F)cc1,inactive
19,Cc1cccc(C)c1Nc1nnc(SCC(=O)NCCCN2CCCC2=O)s1,inactive
20,Cc1nn(-c2ccccc2)c(C)c1/C=C/C(=O)OC(C)C(N)=O (centres undefined),inactive
21,Cc1cc(N)n2nc(-c3ccc(C(C)(C)C)cc3)cc2n1,11.2 µM (active)

row,SMILES,Potency
1,O=C(/C=C/c1ccc(Cl)c([N+](=O)[O-])c1)c1ccc(O)cc1,inactive
2,CC(=O)N(O)CCCCCNC(=O)CCC(=O)N(O)CCCCCNC(=O)CCC(=O)N(O)CCCCCNC(=O)CCC(=O)O,inactive
3,CCN(C(=O)COC(=O)CCC(=O)c1cccs1)C1CCCCC1,inactive
4,CC[C@@H]1CCCCc2ccccc2[C@@H](C(=O)C[C@H](O)CC(C)=O)OC1=O,inactive
5,COc1ccc2[nH]c3c(c2c1)CCN1C(=O)C(CC(=O)NCc2cccc(C(F)(F)F)c2)C[C@H](C(=O)N2CCOCC2)[C@@]31C (some centres undefined),inactive
6,O=C(C[C@H]1C[C@H](C(=O)N2CCOCC2)[C@@]2(CCC3CCCC3)c3[nH]c4ccc(Cl)cc4c3CCN2C1=O)NCc1ccco1,inactive
7,CC(=O)Nc1ccc(/C=C/C(=O)c2ccccc2)cc1,15.8 µM (active)
8,O=C(Nc1cccc(S(=O)(=O)N2CCCCC2)c1)c1cncc(Br)c1,inactive
9,CC[C@]12c3[nH]c4ccc(Cl)cc4c3CCN1C(=O)[C@@H](CC(=O)NCCCOC)C[C@@H]2C(=O)N1CCN(C(=O)C2CC2)CC1,inactive
10,CC[C@]1(C(=O)OC)[C@H]2C(=O)N(Cc3ccccc3)C(=O)[C@H]2[C@H]2CN=C(SCc3ccc(C#N)cc3)N21,inactive
11,Cc1cccc(NC(=O)c2ccc(S(=O)(=O)N(C)c3ccccc3)cc2)n1,inactive
12,Cc1ccc(CNC(=O)Cn2cnc3c(NCc4ccccc4)ncnc32)o1,inactive
13,COc1ccc(C(=O)Nc2cc(S(=O)(=O)N3CCCC3)ccc2Cl)cc1,inactive
14,CC[C@]12c3[nH]c4cc(CCC(=O)N(C)C)ccc4c3CCN1C(=O)[C@@H](CC(=O)NCc1ccco1)C[C@@H]2C(=O)N1CCN(C(=O)c2ccco2)CC1,inactive
15,CC(C)N(C(=O)[C@H]1C[C@H](CC(=O)NCCC2=CCCCC2)C(=O)N2CCc3c([nH]c4cc(CCC(=O)N(C)C)ccc34)[C@]12C)C(C)C,inactive
16,O=C1CCC/C=C/C[C@@H](CC(=O)N(CCO)Cc2ccccc2)C(=O)NC[C@H](c2ccccc2)O1,inactive
17,O=c1c2ccccc2c(-c2ccc(F)cc2)nn1-c1ccc(C(F)(F)F)cc1,inactive
18,CCCCNS(=O)(=O)CCNCc1ccccc1OC,inactive
19,CCn1c(=S)[nH]c2cc(S(=O)(=O)N3CCOCC3)ccc21,inactive
20,COc1ccc(/C=C/C(=O)OCC(=O)NC2CCCCCC2)cc1OC,inactive
21,Cc1ccc(S(=O)(=O)N2C[C@@H]3CCCC[C@@H]3[C@@H](C)[C@H]2c2cn(Cc3ccccc3)c3ccc(F)cc23)cc1,inactive
